Screen size: about 5,500 compounds; about 2,000 (36%) were called active. Inconclusive results (about 18%) are left out. No stated cut-off is given here; in the data, active means normalized growth mostly below about 0.91 (no sharp cut-off); inconclusive means no clear call, values can overlap the other calls; inactive means mostly above about 0.92. This is one part of the list.
Test: chemical genetic growth profiling, strain panel (AID 1159580);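 further: tested at 20 µM; growth read once vehicle control cultures reached saturation at 30 °C; 1 = growth at the plate median or of vehicle wells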
Settings: S. cerevisiae deletion strains, growth OD
[1] = locus YDL101C, strain DUN1, stronger effect = lower value
[2] = locus YHR030C, strain SLT2, stronger effect = lower value

Measured: normalized growth

Cc1nc(-c2nnc(Sc3ccc(C(F)(F)F)cc3[N+](=O)[O-])n2C)cs1
inactive: locus YAL013W, strain DEP1, stronger effect = lower value 1.01 | locus YBR229C, strain ROT2, stronger effect = lower value 1.01 | locus YCL061C, strain MRC1, stronger effect = lower value 0.995 | [1] 1 | locus YDR150W, strain NUM1, stronger effect = lower value 0.993 | locus YEL061C, strain CIN8, stronger effect = lower value 0.998 | locus YGR078C, strain PAC10, stronger effect = lower value 1.01 | [2] 0.965 | locus YHR087W, strain rtc3, stronger effect = lower value 1.02 | locus YJR043C, strain POL32, stronger effect = lower value 1.01 | locus YJR075W, strain HOC1, stronger effect = lower value 0.987 | locus YLR039C, strain RIC1, stronger effect = lower value 0.965 | locus YLR058C, strain SHM2 (second series), stronger effect = lower value 1.01 | locus YLR085C, strain ARP6, stronger effect = lower value 1.14 | locus YLR262C, strain YPT6, stronger effect = lower value 0.844 | locus YML094W, strain GIM5, stronger effect = lower value 1.01 | locus YMR219W, strain ESC1, stronger effect = lower value 1 | locus YMR263W, strain SAP30, stronger effect = lower value 1.02 | locus YNL153C, strain GIM3, stronger effect = lower value 0.998 | locus YNL298W, strain CLA4 (second series), stronger effect = lower value 1.01 | locus YNL322C, strain KRE1, stronger effect = lower value 1 | locus YNR030W, strain Alg12, stronger effect = lower value 1.01 | locus YPL055C, strain LGE1, stronger effect = lower value 1.02 | locus YPL241C, strain CIN2, stronger effect = lower value 1 | locus YPR135W, strain CTF4, stronger effect = lower value 0.956

Cc1ccc(S(=O)(=O)n2c(Sc3ccc([N+](=O)[O-])cc3[N+](=O)[O-])nc3cc(C)ccc32)cc1
inactive: locus YAR019C, strain CDC15, stronger effect = lower value 0.996 | locus YBL105C, strain PKC1, stronger effect = lower value 0.972 | locus YBR135W, strain CKS1, stronger effect = lower value 0.983 | locus YBR136W, strain MEC1, stronger effect = lower value 0.986 | locus YBR160W, strain CDC28, stronger effect = lower value 0.986 | locus YDL017W, strain CDC7, stronger effect = lower value 0.986 | locus YDL028C, strain MPS1, stronger effect = lower value 0.992 | [1] 0.989 | locus YDL108W, strain KIN28, stronger effect = lower value 0.987 | locus YDL132W, strain cdc53, stronger effect = lower value 0.989 | locus YDL214C, strain PRR2, stronger effect = lower value 0.947 | locus YDR052C, strain DBF4, stronger effect = lower value 0.987 | locus YDR054C, strain cdc34, stronger effect = lower value 0.986 | locus YDR226W, strain ADK1, stronger effect = lower value 0.987 | locus YDR477W, strain SNF1, stronger effect = lower value 0.968 | locus YER123W, strain YCK3, stronger effect = lower value 0.92 | locus YER133W, strain GLC7, stronger effect = lower value 0.945 | locus YFL009W, strain cdc4, stronger effect = lower value 0.989 | locus YFL029C, strain CAK1, stronger effect = lower value 0.988 | locus YFR003C, strain YPI1, stronger effect = lower value 0.986 | locus YFR019W, strain FAB1, stronger effect = lower value 0.961 | locus YFR028C, strain CDC14, stronger effect = lower value 0.99 | locus YGR040W, strain KSS1, stronger effect = lower value 0.97 | locus YGR052W, strain FMP48, stronger effect = lower value 0.966 | locus YGR092W, strain DBF2, stronger effect = lower value 0.86 | locus YHR079C, strain IRE1, stronger effect = lower value 0.884 | locus YHR082C, strain KSP1, stronger effect = lower value 1.04 | locus YHR205W, strain SCH9, stronger effect = lower value 0.868 | locus YIL147C, strain SLN1, stronger effect = lower value 0.99 | locus YJL095W, strain BCK1, stronger effect = lower value 0.879 | locus YJL128C, strain PBS2, stronger effect = lower value 0.939 | locus YJL157C, strain FAR1, stronger effect = lower value 0.936 | locus YJR016C, strain ILV3, stronger effect = lower value 0.986 | locus YJR066W, strain TOR1 (second series), stronger effect = lower value 0.898 | locus YJR066W, strain TOR1, stronger effect = lower value 1 | locus YKL048C, strain ELM1, stronger effect = lower value 0.947 | locus YKL067W, strain YNK1, stronger effect = lower value 0.935 | locus YKL101W, strain HSL1, stronger effect = lower value 0.917 | locus YKL193C, strain SDS22, stronger effect = lower value 0.996 | locus YKL203C, strain TOR2, stronger effect = lower value 1 | locus YLR133W, strain CKI1, stronger effect = lower value 0.932 | locus YLR403W, strain SFP1, stronger effect = lower value 0.917 | locus YML070W, strain DAK1, stronger effect = lower value 0.926 | locus YMR001C, strain CDC5, stronger effect = lower value 0.987 | locus YMR205C, strain PFK2 (second series), stronger effect = lower value 0.947 | locus YMR277W, strain FCP1, stronger effect = lower value 0.988 | locus YNL006W, strain LST8, stronger effect = lower value 0.971 | locus YNL020C, strain ARK1, stronger effect = lower value 0.898 | locus YNL161W, strain CBK1, stronger effect = lower value 0.968 | locus YNL183C, strain NPR1, stronger effect = lower value 0.958 | locus YNL207W, strain RIO2, stronger effect = lower value 0.984 | locus YNL222W, strain SSU72, stronger effect = lower value 0.975 | locus YNL307C, strain MCK1 (second series), stronger effect = lower value 0.901 | locus YOL078W, strain AVO1, stronger effect = lower value 0.987 | locus YOL136C, strain PFK27, stronger effect = lower value 0.919 | locus YOR061W, strain CKA2, stronger effect = lower value 0.873 | locus YOR119C, strain RIO1, stronger effect = lower value 1.03 | locus YOR231W, strain MKK1, stronger effect = lower value 0.887 | locus YOR329C, strain SCD5, stronger effect = lower value 0.968 | locus YPL031C, strain PHO85, stronger effect = lower value 0.951 | locus YPL153C, strain RAD53, stronger effect = lower value 0.964 | locus YPL204W, strain HRR25, stronger effect = lower value 0.931 | locus YPL209C, strain IPL1, stronger effect = lower value 0.971 | locus YPL256C, strain CLN2, stronger effect = lower value 0.862 | locus YPR025C, strain CCL1, stronger effect = lower value 0.988 | locus YPR106W, strain ISR1, stronger effect = lower value 0.989 | locus YPR111W, strain DBF20, stronger effect = lower value 0.966 | strain NNK1, stronger effect = lower value 0.982 | strain TSCII, stronger effect = lower value 0.986
active: [2] 0.839 | locus YLR113W, strain HOG1, stronger effect = lower value 0.748

Source: PubChem BioAssay AID1159580 (chemical genetic matrix, 2015)
